Assay results published in PubChem BioAssay (NCI).
About 83,000 compounds went through this panel and 20% of them were active in at least one assay; those are over-represented in the sample as a whole.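 Note: values are percent growth. 100 is the growth of untreated cells, values between 100 and 0 indicate rising inhibition; between -100 and 0 indicates cell death.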 Unmarked numbers belong to inactive results. Active and inactive are the calls of the source. Rule for the calls: active = growth percent below 10; inactive = the rest.

Assays:
Experiment in all cases: NCI-60 one-dose screen, 48 h (100 = growth as untreated, 0 = no growth, -100 = all killed)
Details in all cases: 10 µM
786-0 renal = test system: 786-0 renal
MALME-3M melanoma = test system: MALME-3M melanoma
SF-268 CNS = test system: SF-268 CNS
SF-295 CNS = test system: SF-295 CNS
UACC-257 melanoma = test system: UACC-257 melanoma
UACC-62 melanoma = test system: UACC-62 melanoma
SK-MEL-28 melanoma = test system: SK-MEL-28 melanoma
SK-MEL-2 melanoma = test system: SK-MEL-2 melanoma
EKVX NSCLC = test system: EKVX NSCLC
SN12C renal = test system: SN12C renal
UO-31 renal = test system: UO-31 renal
TK-10 renal = test system: TK-10 renal
ACHN renal = test system: ACHN renal
CAKI-1 renal = test system: CAKI-1 renal
A498 renal = test system: A498 renal
OVCAR-8 ovarian = test system: OVCAR-8 ovarian
OVCAR-5 ovarian = test system: OVCAR-5 ovarian
IGROV1 ovarian = test system: IGROV1 ovarian
OVCAR-3 ovarian = test system: OVCAR-3 ovarian
HS 578T breast = test system: HS 578T breast

With `Cn1cc(-c2cc3nc(-c4c[nH]c5ccccc45)cc(N)n3n2)c2cc(Cl)ccc21` the growth (786-0 renal) was -85.7% (active), the growth (MALME-3M melanoma) was -90.8% (active) and the growth (SF-268 CNS) was -44.6% (active). The growth (SF-295 CNS) was -90.9% (active), the growth (UACC-257 melanoma) was -90.4% (active) and the growth (UACC-62 melanoma) was -85.8% (active). For the same compound, the growth (SK-MEL-28 melanoma) was -99.4% (active), the growth (SK-MEL-2 melanoma) was -95.8% (active) and the growth (EKVX NSCLC) was -90% (active). For the same compound, the growth (SN12C renal) was -85.7% (active), the growth (UO-31 renal) was -97.7% (active) and the growth (TK-10 renal) was -91.8% (active). The growth (ACHN renal) was -100% (active), the growth (CAKI-1 renal) was -98.7% (active) and the growth (A498 renal) was -82.9% (active). The growth (OVCAR-8 ovarian) was -86.1% (active), the growth (OVCAR-5 ovarian) was -86.4% (active) and the growth (IGROV1 ovarian) was -64.5% (active). The growth (OVCAR-3 ovarian) was -80% (active) and the growth (HS 578T breast) was -22.2% (active).
`COc1ccc(Cn2cc(C#N)c(N)c2C(C)=O)c(OC)c1` showed a growth (786-0 renal) of 102%, a growth (MALME-3M melanoma) of 108% and a growth (SF-268 CNS) of 103%. It also gave a growth (SF-295 CNS) of 109%, a growth (UACC-257 melanoma) of 109% and a growth (UACC-62 melanoma) of 98.1%. It also gave a growth (SK-MEL-28 melanoma) of 109%, a growth (SK-MEL-2 melanoma) of 126% and a growth (EKVX NSCLC) of 98.6%. The growth (SN12C renal) was 96.4%, the growth (UO-31 renal) was 96.4% and the growth (TK-10 renal) was 113%. It also gave a growth (ACHN renal) of 101%, a growth (CAKI-1 renal) of 102% and a growth (A498 renal) of 97.8%. The growth (OVCAR-8 ovarian) was 104%, the growth (OVCAR-5 ovarian) was 112% and the growth (IGROV1 ovarian) was 112%. It also gave a growth (OVCAR-3 ovarian) of 105% and a growth (HS 578T breast) of 111%.
With `O=C(CN1CCN(c2ncnc3c2cnn3-c2ccccc2)CC1)Nc1ccc(Cl)cc1` the growth (786-0 renal) was 40.4%, the growth (MALME-3M melanoma) was -56.2% (active) and the growth (SF-268 CNS) was 44.3%. For the same compound, the growth (SF-295 CNS) was 80.3%, the growth (UACC-257 melanoma) was 49.9% and the growth (UACC-62 melanoma) was 45.3%. For the same compound, the growth (SK-MEL-28 melanoma) was 72.8%, the growth (SK-MEL-2 melanoma) was 34.2% and the growth (EKVX NSCLC) was 45%. The growth (SN12C renal) was 46.6%, the growth (UO-31 renal) was -60.5% (active) and the growth (TK-10 renal) was 97.3%. The growth (ACHN renal) was -80.7% (active), the growth (CAKI-1 renal) was -39.7% (active) and the growth (A498 renal) was 78.7%. It also gave a growth (OVCAR-8 ovarian) of 56.6%, a growth (OVCAR-5 ovarian) of 85.6% and a growth (IGROV1 ovarian) of 48%. It also gave a growth (OVCAR-3 ovarian) of 51.8% and a growth (HS 578T breast) of 64.6%.
`CCOc1ccc(/C=N/NC(=O)Cn2nc(Cc3ccc(OC)cc3)c3onc(C)c3c2=O)cc1` was tested, and the growth (786-0 renal) was -40.3% (active), the growth (MALME-3M melanoma) was -14.5% (active) and the growth (SF-268 CNS) was 19%. It also gave a growth (SF-295 CNS) of 20.4%, a growth (UACC-257 melanoma) of 62.1% and a growth (UACC-62 melanoma) of 29.2%. It also gave a growth (SK-MEL-28 melanoma) of 11.5%, a growth (SK-MEL-2 melanoma) of 55.9% and a growth (EKVX NSCLC) of 33.8%. The growth (SN12C renal) was -6.22% (active), the growth (UO-31 renal) was 2.46% (active) and the growth (TK-10 renal) was 50.2%. For the same compound, the growth (ACHN renal) was 13.1%, the growth (CAKI-1 renal) was 5.68% (active) and the growth (A498 renal) was 48.2%. The growth (OVCAR-8 ovarian) was 16.9%, the growth (OVCAR-5 ovarian) was 44.9% and the growth (IGROV1 ovarian) was 25.7%. The growth (OVCAR-3 ovarian) was 13.7% and the growth (HS 578T breast) was 1.74% (active).
With `O=C1S/C(=C\c2ccc([N+](=O)[O-])cc2)C(=O)N1CCN1CCCCC1` the growth (786-0 renal) was 105%, the growth (MALME-3M melanoma) was 118% and the growth (SF-268 CNS) was 112%. For the same compound, the growth (SF-295 CNS) was 111%, the growth (UACC-257 melanoma) was 112% and the growth (UACC-62 melanoma) was 99.6%. For the same compound, the growth (SK-MEL-28 melanoma) was 109%, the growth (SK-MEL-2 melanoma) was 111% and the growth (EKVX NSCLC) was 104%. The growth (SN12C renal) was 98.5%, the growth (UO-31 renal) was 102% and the growth (TK-10 renal) was 106%. It also gave a growth (ACHN renal) of 103%, a growth (CAKI-1 renal) of 102% and a growth (A498 renal) of 126%. The growth (OVCAR-8 ovarian) was 105%, the growth (OVCAR-5 ovarian) was 114% and the growth (IGROV1 ovarian) was 112%. The growth (OVCAR-3 ovarian) was 116% and the growth (HS 578T breast) was 115%.
For `COc1ccc(Cc2nn(CC(=O)N/N=C/c3ccc(Br)cc3)c(=O)c3c(C)noc23)cc1`, the growth (786-0 renal) was -53.2% (active), the growth (MALME-3M melanoma) was -8.55% (active) and the growth (SF-268 CNS) was 37.3%. For the same compound, the growth (SF-295 CNS) was -4.74% (active), the growth (UACC-257 melanoma) was 72.2% and the growth (UACC-62 melanoma) was 54.3%. For the same compound, the growth (SK-MEL-28 melanoma) was 70.2%, the growth (SK-MEL-2 melanoma) was 7.39% (active) and the growth (EKVX NSCLC) was 55.1%. The growth (SN12C renal) was 12.4%, the growth (UO-31 renal) was -15.7% (active) and the growth (TK-10 renal) was -0.687% (active). For the same compound, the growth (ACHN renal) was 5.6% (active), the growth (CAKI-1 renal) was 21.4% and the growth (A498 renal) was 21.3%. For the same compound, the growth (OVCAR-8 ovarian) was 33.9%, the growth (OVCAR-5 ovarian) was 59% and the growth (IGROV1 ovarian) was 37.6%. For the same compound, the growth (OVCAR-3 ovarian) was 28.5% and the growth (HS 578T breast) was 2% (active).
`O=C(c1ccc(F)cc1)C(c1c[nH]c2ccccc12)c1c[nH]c2ccccc12` showed a growth (786-0 renal) of 80.1%, a growth (MALME-3M melanoma) of 69.5% and a growth (SF-268 CNS) of 63%. The growth (SF-295 CNS) was 105%, the growth (UACC-257 melanoma) was 86.3% and the growth (UACC-62 melanoma) was 53.7%. It also gave a growth (SK-MEL-28 melanoma) of 63.6%, a growth (SK-MEL-2 melanoma) of 87.5% and a growth (EKVX NSCLC) of 88.5%. It also gave a growth (SN12C renal) of 42.6%, a growth (UO-31 renal) of 43.8% and a growth (TK-10 renal) of 148%. The growth (ACHN renal) was 39.4%, the growth (CAKI-1 renal) was 31.5% and the growth (A498 renal) was 98.3%. It also gave a growth (OVCAR-8 ovarian) of 76.3%, a growth (OVCAR-5 ovarian) of 52.5% and a growth (IGROV1 ovarian) of 49.9%. The growth (OVCAR-3 ovarian) was 46.9% and the growth (HS 578T breast) was 86.1%.
